Bioassay records (PubChem BioAssay)
HPGD block = qHTS Assay for Inhibitors of HPGD (15-Hydroxyprostaglandin Dehydrogenase) | 15-hydroxyprostaglandin dehydrogenase [NAD(+)] (Homo sapiens), P15428 | purified HPGD, NADH fluorescence kinetic, PGE2 substrate | Potency, µM, without a hit: top-dose activity change, negative = inhibition, actives largely listed as inhibitors | actives 4.3% (n = 150,000) | AID 894, 2007; also: potency is read from the fitted curve at half-maximal effect
Target sequence (P15428 whole entry, looked up): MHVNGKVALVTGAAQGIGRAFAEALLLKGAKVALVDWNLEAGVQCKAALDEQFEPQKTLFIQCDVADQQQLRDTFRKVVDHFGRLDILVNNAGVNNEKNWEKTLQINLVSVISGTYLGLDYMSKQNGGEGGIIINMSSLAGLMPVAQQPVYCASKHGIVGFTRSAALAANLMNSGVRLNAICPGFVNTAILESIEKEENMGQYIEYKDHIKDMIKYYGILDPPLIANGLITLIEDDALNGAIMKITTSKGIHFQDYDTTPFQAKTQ
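20 nM HPGD preincubated 15 min at room temperature with compound in 50 mM Tris-HCl pH 8, 0.01% Tween 20. Started with 1 mM NAD+ and 30 uM prostaglandin E2; NADH fluorescence (360/450 nm) read 5 times over 30-s intervals, last minus first.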
ALDH1A1 inh = qHTS Assay for Inhibitors of Aldehyde Dehydrogenase 1 (ALDH1A1); Aldehyde dehydrogenase 1A1 (Homo sapiens), P00352; Purified ALDH1A1, NADH fluorescence, propionaldehyde substrate; Potency, µM (top dose mostly 75.3 µM), for inactives: at the highest dose activity, negative = inhibition, actives largely listed as inhibitors; actives 7.3% (n = 220,000); AID 1030, 2008;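 also: potency is read from the fitted curve at half-maximal effect; plate controls were no enzyme wells and a reference inhibitor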
PNC assembly inh = High Content Assay for Compounds that inhibit the Assembly of the Perinucleolar Compartment | AID 2417, 2010 | actives 3.1% (n = 140,000) | activity change (PNC), negative = inhibition, % at 10 µM | PC3M PTB-GFP, PNC prevalence imaging, 16 h; hits give low values;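 active = readout at or below -70, meaning at least 70% loss of cells showing the perinucleolar compartment, a nuclear body marking cancer cells; inconclusive = readout between -30 and a set limit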;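 also: plate controls were DMSO wells for no effect and camptothecin positive control wells for full effect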
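Compounds are pinned in duplicate onto adhered PC3M cells stably expressing GFP-tagged PTB and incubated 16 h at 37 C. Cells are then fixed, nuclei stained with Hoechst, and PNC-positive cells counted.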
Numbers without * were called inactive; ! = a repeat was not active; [ ] = dose if it differs, or a comment. Hits are enriched below; roughly 11% of the tested compounds scored in any of these assays. Unless noted, calls follow the shape of the dose curve; as a rule, active = well fitted inhibition curve with a large enough effect (not every such curve was filed as active); inconclusive = small, poorly fitted or top-dose-only effect, or another doubt; inactive = no such curve, though single readings can be large or run the other way. Unless noted, % is scaled to controls: 0 for no effect and ±100 for the full control effect.

For COC(=O)c1c(C)c2c(c(C)c1O)OC(=O)c1c(C)c(Cl)c(O)c(Cl)c1O2 the results were HPGD block 7.1µM*! and ALDH1A1 inh 8%.
For CCOC(=O)C1(Cc2ccc(OC)cc2)CCN(C(=O)Cn2cnnn2)CC1 the results were ALDH1A1 inh -1%.
For CSc1ccccc1NC(=O)CN(c1ccccc1Br)S(C)(=O)=O the results were HPGD block -12%, ALDH1A1 inh 8% and PNC assembly inh 14.
For Cc1ccc(OCC(=O)NCCC2=CCCCC2)cc1 the results were HPGD block -20%, ALDH1A1 inh inconclusive and PNC assembly inh -30.
`Cc1ccc(C2OCC3(CO2)COC(c2ccc(C)cc2)OC3)cc1` (centres undefined) gave HPGD block -8%, ALDH1A1 inh 2% and PNC assembly inh inconclusive.
NS(=O)(=O)c1ccc(CNC(=O)/C=C/c2c(F)cccc2Cl)cc1 was read as ALDH1A1 inh -3%.
Screening CCc1c(C)nn(C(=O)/C(C#N)=C\N(C)C)c1C returned ALDH1A1 inh 6%.
For c1ccc(Oc2cccc(CN3CCOCC3)c2)cc1 the results were HPGD block 25µM*, ALDH1A1 inh inconclusive and PNC assembly inh -8.
Screening O=C(c1cc(NC(=O)C23CC4CC(CC(C4)C2)C3)cc(NC(=O)C23CC4CC(CC(C4)C2)C3)c1)N1CCCCC1 returned HPGD block -14%, ALDH1A1 inh 5% and PNC assembly inh -97*.
Screening CCCCCN1C(=O)Cn2c(nc3ccccc3c2=O)C1C (centres undefined) returned ALDH1A1 inh 6%.
CC1=N/C(=C\c2ccc(OC(C)C)cc2)C(=O)N1c1ccc(C(=O)O)cc1 was read as HPGD block 16µM*, ALDH1A1 inh -8% and PNC assembly inh -2.
`COc1ccccc1N1CCN(CCn2c(=O)c3c(c4ccccc4n3C)n(C)c2=O)CC1` gave ALDH1A1 inh 15%.
For O=C(/C=C/c1ccco1)NC1CCCC1 the results were ALDH1A1 inh 22µM*.
`COc1ccc2nc(SCC(=O)NCC(F)(F)F)[nH]c2c1` gave ALDH1A1 inh 3%.
Screening Fc1cccc(Cc2noc(CN3CCCN(C4Cc5ccccc5C4)CC3)n2)c1 returned ALDH1A1 inh 3.5µM*.
For Cc1ccc(NC(=O)c2ccccc2N(C)S(=O)(=O)c2ccccc2)c(C)c1 the results were HPGD block 0%, ALDH1A1 inh 11% and PNC assembly inh -25.
Screening N#Cc1cccc(-c2nc(NCc3cccs3)c3ccccc3n2)c1 returned ALDH1A1 inh 2%.
Clc1ccccc1-c1nc2nc3ccccc3nc2n1-c1ccc2c(c1)OCO2 was read as HPGD block -16%, ALDH1A1 inh 11µM* and PNC assembly inh inconclusive.
For C=CCNc1cc(N2CCCC2)ccc1[N+](=O)[O-] the results were ALDH1A1 inh -6%.
Screening CCC(C)NC(=O)C(=O)NCc1ccccn1 (centres undefined) returned ALDH1A1 inh 9%.
CCN1C(=O)N/C(=C/c2ccc(C)o2)C1=O was read as HPGD block -23%, ALDH1A1 inh 15µM* and PNC assembly inh 13.
`O=C(CCCCl)NC1=NN(c2ccccc2)C(=O)C1` gave HPGD block -5%, ALDH1A1 inh 8.9µM* and PNC assembly inh -25.
OC1CCN(C(=S)Nc2ccc(Oc3ccccc3)cc2)CC1 was read as ALDH1A1 inh -9%.
Screening CC(C)(C)c1csc(NC(=O)c2ccncc2)n1 returned ALDH1A1 inh -4%.
For COc1ccccc1/C=C/CN1CCN(c2ccccc2)CC1 the results were HPGD block -11%, ALDH1A1 inh -13% and PNC assembly inh -111*.
CC(NC(=O)COC(=O)/C=C/c1ccco1)c1ccccc1 (centres undefined) was read as ALDH1A1 inh -17%.
`CCn1cc(CN2CCCC(C(=O)c3ccc(-c4ccccc4)cc3)C2)cn1` (centres undefined) gave ALDH1A1 inh -4%.
Cc1cccc(N=C2NC(=O)/C(=C/C=C/c3ccco3)S2)c1 was read as HPGD block -24%, ALDH1A1 inh inconclusive and PNC assembly inh 26.
`COc1ccccc1NC(=O)c1ccc(NS(=O)(=O)c2ccc(F)c(F)c2F)cc1` gave HPGD block -16%, ALDH1A1 inh inconclusive and PNC assembly inh -121*.
Screening CC(=O)Nc1ccccc1NC(=O)C/C(C)=N/NC(=O)c1ccncc1 returned ALDH1A1 inh 3%.
Cn1c(=S)n(CCC(=O)O)c2ccccc21 was read as ALDH1A1 inh -1%.
`C[C@@H](CCCCC(=O)Nc1ccc(C(F)(F)F)cc1)NCCc1cnc[nH]1` gave HPGD block 4% and ALDH1A1 inh 2%.
Screening O=C(Oc1ccccc1)N1CCC2(CC1)CN(c1ccncc1)C2 returned HPGD block -3% and ALDH1A1 inh -14%.
Screening Cc1cc(Cl)ccc1Oc1nccc(N(C)C)c1C#N returned HPGD block -19%, ALDH1A1 inh 9% and PNC assembly inh -3.
`COc1cc(SC)ccc1C(=O)Nc1nccs1` gave ALDH1A1 inh 1%.
`CCOC(=O)c1c(N)sc(=S)c2c1CCC2` gave HPGD block inconclusive, ALDH1A1 inh 32µM* and PNC assembly inh inconclusive.
`CC1=NN(C(=O)c2ccc(Cn3ccc([N+](=O)[O-])n3)cc2)C(O)(C(F)(F)F)C1` (centres undefined) gave HPGD block -4%, ALDH1A1 inh -1% and PNC assembly inh inconclusive.
For COc1cc(/C=C/c2cc(OC(C)=O)c3ccccc3n2)c(OC(C)=O)c([N+](=O)[O-])c1 the results were HPGD block -15%, ALDH1A1 inh 4% and PNC assembly inh -5.
`CC1=C(C(=O)OCCc2ccccc2)C(c2ccsc2)NC(=O)N1C` (centres undefined) gave HPGD block -27%, ALDH1A1 inh 13% and PNC assembly inh inconclusive.
`O=C(OCC(=O)N1CCc2ccccc2C1)c1cccnc1Cl` gave ALDH1A1 inh 8%.
CCCCCC1=C2CNC(CCC)(C(=O)OC)C=C2C(C)C1=O (centres undefined) was read as HPGD block -22% and ALDH1A1 inh 28µM*.
`Cc1ccn2cc(CCNC(=O)c3ccc(Br)o3)nc2c1` gave HPGD block -9%, ALDH1A1 inh 6% and PNC assembly inh inconclusive.
`Cc1ccc(NC(=S)N(Cc2cccc(Br)c2)CC2CCC(C(=O)O)CC2)cc1Cl` (centres undefined) gave ALDH1A1 inh -1%.
